These results are taken from PubChem BioAssay (EPA / NIEHS).

Read-out in experiment [1]: Interleukin-8 (IL8), CXCL8 (gene 3576)
Description: BSK_CASM3C_IL8: BioMAP Diversity Plus: CASM3C Assay for Interleukin-8 (IL8) Biomarker Activity (AID 2283042).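 Further: IL-8 protein level quantified by ELISA.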 The conditions noted are these: primary human coronary artery smooth muscle cells; actives raise or lower the signal.

Read-out in experiment [2]: Human Leukocyte Antigen - DR isotype (HLADR), HLA-DRA (gene 3122)
Description: BSK_CASM3C_HLADR: BioMAP Diversity Plus: CASM3C Assay for Human Leukocyte Antigen - DR isotype (HLADR) Biomarker Activity (AID 2283043).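 Further: cell-surface HLA-DR protein level quantified by ELISA.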 The conditions noted are these: primary human coronary artery smooth muscle cells; actives raise or lower the signal.

Read-out in experiment [3]: Macrophage colony-stimulating factor (MCSF), CSF1 (gene 1435)
In words: BSK_CASM3C_MCSF: BioMAP Diversity Plus: CASM3C Assay for Macrophage colony-stimulating factor (MCSF) Biomarker Activity (AID 2283044).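 Further: M-CSF protein amount quantified by ELISA after 24 h exposure.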 The conditions noted are these: primary human coronary artery smooth muscle cells; actives raise or lower the signal.

Read-out in experiment [4]: Low-density lipoprotein receptor (LDLR), LDLR (gene 3949)
In words: BSK_CASM3C_LDLR: BioMAP Diversity Plus: CASM3C Assay for Low-density lipoprotein receptor (LDLR) Biomarker Activity (AID 2283045).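 Further: LDLR protein level on the cell surface quantified by ELISA.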 Conditions: primary human coronary artery smooth muscle cells; actives raise or lower the signal.

Read-out in experiment [5]: Monocyte Chemoattractant Protein-1 (MCP1), CCL2 (gene 6347)
In words: BSK_CASM3C_MCP1: BioMAP Diversity Plus: CASM3C Assay for Monocyte Chemoattractant Protein-1 (MCP1) Biomarker Activity (AID 2283046).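 Further: MCP-1 level quantified by ELISA 24 h after dosing.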 The conditions noted are these: primary human coronary artery smooth muscle cells; actives raise or lower the signal.

The nature of experiment [6]: BSK_CASM3C_Proliferation: Cell Proliferation Assessment in the BioMAP Diversity Plus: CASM3C Assay (AID 2283047).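 Further: sulforhodamine B total protein stain as relative cell number at 560 nm; sub-confluent cells exposed 48 h before staining; fitted both ways against DMSO so gain or loss of cell number.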 The conditions noted are these: primary human coronary artery smooth muscle cells.
Read-out in experiment [7]: Monokine induced gamma interferon (MIG), CXCL9 (gene 4283)
Description: BSK_CASM3C_MIG: BioMAP Diversity Plus: CASM3C Assay for Monokine induced gamma interferon (MIG) Biomarker Activity (AID 2283048).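 Further: MIG protein level measured by ELISA.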 The conditions noted are these: primary human coronary artery smooth muscle cells; actives raise or lower the signal.

Read-out in experiment [8]: serum amyloid A (SAA), SAA1 (gene 6288)
In words: BSK_CASM3C_SAA: BioMAP Diversity Plus: CASM3C Assay for serum amyloid A (SAA) Biomarker Activity (AID 2283049).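 Further: SAA protein level quantified by ELISA.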 Conditions: primary human coronary artery smooth muscle cells; actives raise or lower the signal.

Experiment [9] is described as follows: BSK_CASM3C_SRB: Viability Assessment in the BioMAP Diversity Plus: CASM3C Assay (AID 2283050).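 Further: total protein by SRB staining as cytotoxicity measure in parallel cultures; cells exposed to compound for 24 h.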 The conditions noted are these: primary human coronary artery smooth muscle cells.
Read-out in experiment [10]: Thrombomodulin, THBD (gene 7056)
In words: BSK_CASM3C_Thrombomodulin: BioMAP Diversity Plus: CASM3C Assay for Thrombomodulin Biomarker Activity (AID 2283051).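 Further: thrombomodulin protein level measured by ELISA 24 h after dosing.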 Conditions: primary human coronary artery smooth muscle cells; actives raise or lower the signal.

Read-out in experiment [11]: Tissue Factor, F3 (gene 2152)
In words: BSK_CASM3C_TissueFactor: BioMAP Diversity Plus: CASM3C Assay for Tissue Factor Biomarker Activity (AID 2283052).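 Further: cell surface tissue factor protein level read by ELISA.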 Conditions: primary human coronary artery smooth muscle cells; actives raise or lower the signal.

Read-out in experiment [12]: Interferon-gamma inducible Protein 10 (IP10), CXCL10 (gene 3627)
In words: BSK_hDFCGF_IP10: BioMAP Diversity Plus: hDFCGF Assay for Interferon-gamma inducible Protein 10 (IP10) Biomarker Activity (AID 2283053). The conditions noted are these: primary human foreskin fibroblasts; actives raise or lower the signal. The essentials:
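ELISA read-out of IP-10 (CXCL10) from primary human skin fibroblasts, 24 h after compound addition. Gain or loss of signal versus DMSO baseline, bidirectional curve fitting.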

Read-out in experiment [13]: Urokinase-type plasminogen activator receptor (uPAR), PLAUR (gene 5329)
In words: BSK_CASM3C_uPAR: BioMAP Diversity Plus: CASM3C Assay for Urokinase-type plasminogen activator receptor (uPAR) Biomarker Activity (AID 2283054).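 Further: cell-surface uPAR protein level quantified by ELISA.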 The conditions noted are these: primary human coronary artery smooth muscle cells; actives raise or lower the signal.

Read-out in experiment [14]: Vascular cell adhesion molecule 1 (VCAM1), VCAM1 (gene 7412)
In words: BSK_CASM3C_VCAM1: BioMAP Diversity Plus: CASM3C Assay for Vascular cell adhesion molecule 1 (VCAM1) Biomarker Activity (AID 2283055).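 Further: VCAM-1 protein level quantified by ELISA on the cells.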 The conditions noted are these: primary human coronary artery smooth muscle cells; actives raise or lower the signal.

Read-out in experiment [15]: Collagen III, COL3A1 (gene 1281)
Description: BSK_hDFCGF_CollagenIII: BioMAP Diversity Plus: hDFCGF Assay for Collagen III Biomarker Activity (AID 2283056). The conditions noted are these: primary human foreskin fibroblasts; actives raise or lower the signal. The gist of the method: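 ELISA read-out of collagen III from human skin fibroblast cultures sampled 24 h post-dosing. Values were derived by bidirectional fitting relative to the DMSO vehicle control.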

Read-out in experiment [16]: Epidermal growth factor receptor (EGFR), EGFR (gene 1956)
In words: BSK_hDFCGF_EGFR: BioMAP Diversity Plus: hDFCGF Assay for Epidermal growth factor receptor (EGFR) Biomarker Activity (AID 2283057). The conditions noted are these: primary human foreskin fibroblasts; actives raise or lower the signal. The gist of the method: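 ELISA readout of EGFR on human dermal fibroblasts (primary foreskin cells), 24 h post-dosing; bidirectional curve fit vs DMSO baseline, gain or loss of signal scored.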

Read-out in experiment [17]: Interleukin-8 (IL8), CXCL8 (gene 3576)
In words: BSK_hDFCGF_IL8: BioMAP Diversity Plus: hDFCGF Assay for Interleukin-8 (IL8) Biomarker Activity (AID 2283058). Conditions: primary human foreskin fibroblasts; actives raise or lower the signal. The essentials:
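Cells used are human skin primary fibroblasts. Chemical is added, cultures run 24 h, then IL-8 is quantified by ELISA, and gain or loss versus DMSO control is fitted in both directions.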

The nature of experiment [18]: BSK_hDFCGF_Proliferation: Cell Proliferation Assessment in the BioMAP Diversity Plus: hDFCGF Assay (AID 2283059).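 Further: curves fitted for both rise and fall of signal versus DMSO baseline.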 The conditions noted are these: primary human foreskin fibroblasts. The gist of the method: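 Primary human foreskin fibroblasts, sub-confluent; […]; 10% TCA fix, 0.1% SRB stain, A560 total protein. Gain/loss fitted bidirectionally vs DMSO control.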

Experiment [19] is described as follows: BSK_hDFCGF_SRB: Viability Assessment in the BioMAP Diversity Plus: hDFCGF Assay (AID 2283061).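 Further: cells exposed to compound for 24 h before the read.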 Conditions: primary human foreskin fibroblasts. The essentials:
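Readout is SRB absorbance at 560 nm, reflecting total protein in parallel cultures of human foreskin fibroblasts harvested 24 h after chemical dosing. Activity was fitted bidirectionally relative to DMSO.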

Read-out in experiment [20]: Macrophage colony-stimulating factor (MCSF), CSF1 (gene 1435)
In words: BSK_hDFCGF_MCSF: BioMAP Diversity Plus: hDFCGF Assay for Macrophage colony-stimulating factor (MCSF) Biomarker Activity (AID 2283060). The conditions noted are these: primary human foreskin fibroblasts; actives raise or lower the signal. The gist of the method: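 Primary human foreskin fibroblasts dosed with chemical; 24 h later, M-CSF quantified by ELISA; curves fitted in both directions vs DMSO negative control.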

Activity calls are given as the source filed them. How the source made its calls: active means hit-call score of the fitted dose curve at least 0.9, where 1 is the maximum; inactive means score below 0.9.

Usually AC50 stands for the concentration giving half of the maximal activity seen. `Cc1c2ccccc2c(C)c2c1ccc1ccccc12`: the result in [1], in [3], in experiment [4], in experiment [5], in [7] and in experiment [8] was inactive. Further, the outcome in experiment [11], in [13], in experiment [14], in experiment [17] and in experiment [19] was inactive. The AC50 was 20 µM (active) in experiment [2]; 12.6 µM (active) in [6]; 20 µM (active) in [9]; 20 µM (active) in experiment [10]; 6.29 µM (active) in experiment [12]; 1.73 µM (active) in [15]. For the same molecule, the AC50 is 5.45 µM (active) in experiment [16] and 7.26 µM (active) in experiment [18].
Turning to `CCO[Si](CCCNC(N)=O)(OCC)OCC`, the outcome in experiment [1], in [2], in [3], in experiment [4], in [5] and in experiment [6] was inactive. The outcome in [7], in experiment [8], in experiment [9], in experiment [10], in experiment [11] and in experiment [12] was inactive. For the same molecule, the result in experiment [13], in experiment [14], in experiment [15], in experiment [16], in experiment [17] and in experiment [18] was inactive. For the same molecule, the outcome in [19] was inactive.
As to `Clc1ccccc1C(c1ccccc1)(c1ccccc1)n1ccnc1`, the AC50 in [1] was 36.6 µM (active); in experiment [2], 28 µM (active); in experiment [3], 32.6 µM (active); in [4] it was 36.9 µM (active); in experiment [5], 34.4 µM (active); in [6] it was 22.5 µM (active). In addition, the AC50 is 39.2 µM (active) in experiment [7]; 27.1 µM (active) in experiment [8]; 29.1 µM (active) in experiment [9]; 4.88 µM (active) in [10]; 20 µM (active) in experiment [11]; 9.81 µM (active) in experiment [12]. The AC50 is 28.4 µM (active) in experiment [13]; 31.9 µM (active) in [14]; 5.5 µM (active) in experiment [15]; 9.77 µM (active) in experiment [17]; 5.53 µM (active) in experiment [18]; 5.68 µM (active) in [20]. The AC50 in experiment [19] was 9.78 µM (active). In [16], the result was inactive.
On to `NC(=O)c1nc(-c2cccc(-c3cc(F)ccc3OCC(F)(F)C(F)(F)F)c2)n[nH]1`, for which the outcome in experiment [1], in [3], in [4], in [5], in [7] and in experiment [8] was inactive. The result in experiment [9], in experiment [10], in experiment [11], in experiment [14] and in experiment [16] was inactive. Moreover, the AC50 in experiment [2] is 28.7 µM (active); in experiment [6] it was 31.4 µM (active); in experiment [13] it was 32 µM (active); in experiment [15], 17.7 µM (active); in [17], 39.3 µM (active); in [18] it was 31.1 µM (active). Besides, the AC50 in experiment [20] is 44 µM (active); in experiment [19], 36.4 µM (active).
Turning to `COc1cccc([C@H](O)C2CCN(CCc3ccc(F)cc3)CC2)c1OC`, the result in experiment [1], in experiment [2], in experiment [3], in experiment [4], in [5] and in experiment [6] was inactive. Also, the result in experiment [7], in [8], in [9], in experiment [10], in [11] and in experiment [12] was inactive. For the same molecule, the outcome in experiment [13], in [14], in [15], in [16], in [17] and in experiment [18] was inactive. For the same molecule, the outcome in [20] and in experiment [19] was inactive.
